From PubChem
JMJD2A Tudor = inhibitors of human JMJD2A Tudor domain | AID 504339 | Potency, µM (top dose mostly 114 µM), for inactives: at the highest dose activity change, negative = inhibition, most hits filed as inhibitors | 390,000 tested, 4.4% active | AlphaScreen JMJD2A-Tudor / H3K4me3 peptide binding | O75164; also: % is scaled to controls: 0 for no effect and ±100 for the full control effect; nearly all actives have a fitted effect of over 50% in size
BAZ2B inh = inhibitors of human BAZ2B bromodomain; Q9UIF8; AlphaScreen BAZ2B-H3K14Ac peptide displacement; Potency, µM (top dose mostly 114 µM), for the others: top-dose activity change, negative = inhibition, usual class: inhibitors; 360,000 tested, 4.4% active; AID 504333; also: % is scaled to controls: 0 for no effect and ±100 for the full control effect; nearly all actives have a fitted effect of over 60% in size
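BAZ2B 50 nM plus b-H3(5-23)K14Ac 50 nM, PBS pH 7.4/0.01% Tween-20, 30 min RT; compound added (max 110 uM), 30 min RT; streptavidin donor/Ni-chelate acceptor beads 10 ug/mL final, 20 min dark; AlphaScreen read.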
Sfp PPTase inh = inhibitors of Bacillus subtilis Sfp phosphopantetheinyl transferase | Potency, µM, for the others: largest response in the series, negative = inhibition, most hits filed as inhibitors | Biochemical Sfp PPTase activity, qHTS | 310,000 tested, 3.5% active;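 also: the enzyme is Sfp with the accession as filed and its product quenches rhodamine fluorescence; 0% = enzyme reaction without inhibitor and -100% = no enzyme wells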
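Sfp 15 nM + cpd, 15 min RT; start w/ rhodamine-CoA 5 uM, BHQ-2-YbbR 12.5 uM (final); 50 mM Hepes pH 7.6, 10 mM MgCl2, 0.01% NP-40, 0.01% BSA; read 525/598 nm at 0 and 30 min.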
HP1b chromo inh = inhibitors of HP1-beta chromodomain binding to methylated histone tails; Potency, µM (highest dose often 114 µM), inactives show at the top dose activity change, negative = inhibition, usual class: inhibitors; 390,000 tested, 0.56% active; AlphaScreen HP1-beta / biotin-H3K9me3 peptide binding; P83916; AID 540317; also: nearly all actives have a fitted effect of over 70% in size
Target sequence (P83916 whole entry, looked up): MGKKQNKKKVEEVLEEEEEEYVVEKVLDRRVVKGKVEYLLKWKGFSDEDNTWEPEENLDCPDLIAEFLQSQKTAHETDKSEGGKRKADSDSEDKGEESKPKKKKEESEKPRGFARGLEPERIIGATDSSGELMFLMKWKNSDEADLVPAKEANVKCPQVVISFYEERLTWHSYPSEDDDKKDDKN
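AlphaScreen: HP1-beta (50 nM) preformed 30 min with biotin-H3(1-18)K9me3 peptide (50 nM) in PBS pH 7.4, 0.01% Tween-20. Compound added for 30 min at RT, then streptavidin donor/nickel chelate acceptor beads (10 ug/mL) for 30 min.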
G9a inh = G9a (human) methyltransferase inhibition; Q96KQ7; G9a H3K9 monomethylation, AlphaScreen, 2 h; Potency, µM (titrated, usually from 102 µM), for the others: at the top dose activity, negative = inhibition, most hits filed as inhibitors; 350,000 tested, 8.8% active; AID 504332; also: % is scaled to controls: 0 for no effect and ±100 for the full control effect; nearly all actives have a fitted effect of over 75% in size
Target sequence (Q96KQ7 913-1193 limits assumed): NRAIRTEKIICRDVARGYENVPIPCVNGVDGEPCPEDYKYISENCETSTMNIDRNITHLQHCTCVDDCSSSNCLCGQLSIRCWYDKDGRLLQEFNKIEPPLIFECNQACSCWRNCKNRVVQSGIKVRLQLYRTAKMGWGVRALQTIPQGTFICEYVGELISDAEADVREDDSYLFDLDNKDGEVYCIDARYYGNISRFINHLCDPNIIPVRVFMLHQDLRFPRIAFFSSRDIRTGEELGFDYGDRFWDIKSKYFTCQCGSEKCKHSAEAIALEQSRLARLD
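Methyltransferase reactions run at room temperature for 2 h (20 nM enzyme, 500 nM biotin-H3K9 peptide, 20 uM SAM) after a 15 min compound preincubation; product detected by AlphaScreen beads and anti-H3K9me1 antibody.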
L3MBTL1 block = inhibitors of human L3MBTL1; Q9Y468; AlphaScreen L3MBTL1–H3K9me1 peptide binding; Potency, µM (top dose mostly 57.1 µM), for inactives: at the highest dose activity, negative = inhibition, actives largely listed as inhibitors; 230,000 tested, 0.66% active; also: % is scaled to controls: 0 for no effect and ±100 for the full control effect; nearly all actives have a fitted effect of over 60% in size
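AlphaScreen proximity signal between nickel-chelate acceptor and streptavidin donor beads (final 10 ug/mL) reports binding of 50 nM L3MBTL1 to 75 nM biotin-H3 K9me1 peptide; complex incubated with compounds 30 min at room temperature; cefsulodin titration as control.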
The depositor's hits bear a star; ? = inconclusive; . = no result shown; ! = not active in a repeat; [ ] = remark or other dose. Compounds with a hit are over-represented: about 12% of the library has one in this group of screens. Calls follow the shape of the dose curve; as a rule, active = well fitted curve in the direction sought with a large enough effect; inconclusive = small, poorly fitted or top-dose-only effect, or another doubt; inactive = no such curve, though single readings can be large; an effect the other way counts as inactive or inconclusive. Potency is read from the fitted curve at half-maximal effect.

SMILES	JMJD2A Tudor	BAZ2B inh	Sfp PPTase inh	HP1b chromo inh	G9a inh	L3MBTL1 block
O=C(O)C(c1ccccc1)C1(O)CCC1 (configuration not stated)	-6%	.	.	29%[57 µM]	.	.
O=C1C(=O)c2ccccc2C(O)=C1c1cccc([N+](=O)[O-])c1	-28%	?	16%	?	56µM*	-12%
COc1ccc2sc(NC(=O)c3ccco3)nc2c1	?	?	-2%	15%	7.1µM*	-6%
O=C(COc1ccc(/C=N/NS(=O)(=O)c2ccccc2)cc1)N1CCOCC1	1%	1%	-12%	11%	40µM*	.
CCOc1ccc(C(=O)Nc2ccc(N3CCCC3)cc2)cc1	?	?	?	-28%	?	-17%
O=C(Nc1csc([N+](=O)[O-])c1)Nc1ccccc1Cl	2%	-35%	2%	9%	12%	.
C=CC[C@@H](CC(=O)NCCO)C(=O)N[C@@H](C)COC(=O)[C@@H](CC=C)Cc1ccc(F)cc1	-18%	.	.	-3%	.	4%
Cc1cccc(C(=O)NC2CCN(C(=O)Nc3ccc(F)cc3)CC2)c1	-1%	-2%	11%	-5%	79µM*	.
Cc1c(NC(=S)N/C(=N/S(=O)(=O)c2ccc(Cl)cc2)c2ccccc2)c(=O)n(-c2ccccc2)n1C	3%	26%	35µM*	11%	?	-7%
CC(Oc1ccc(Br)cc1)C(=O)Nc1ccc(S(=O)(=O)N(C)C2CCN(C)CC2)cc1 (configuration not stated)	-19%	6%	.	5%	35µM*	-8%
CC(C)c1ccc2oc(=O)cc(CN3CCCCC3)c2c1	12%	61%	-1%	57%	71µM*	.
COc1ccc2cc(C(=O)C3CCCN(C(=O)c4cnn(C(C)C)c4)C3)ccc2c1 (configuration not stated)	18µM*	-22%	17%	4%	2%	.
C(=N\N1CCN(Cc2cccc3ccccc23)CC1)/c1cccs1	40µM*	13µM*	0%	?	50µM*	-4%
Cc1ccc([N+](=O)[O-])c(OCCn2cnc3ccccc32)c1	-21%	-9%	12%	30%	8%[59 µM]	-6%
CCCc1ccc(OC(=O)c2sc3ncn(Cc4cccc(F)c4)c(=O)c3c2C)cc1	30%	16%	.	44%	6%[59 µM]	.
COc1ccc(C(=O)Nc2nnc(S(=O)(=O)N(C)c3ccc(Cl)cc3)s2)cc1OC	5%	37%	.	54%	25%[59 µM]	.
CC1=C(C#N)C(c2cccnc2)C2=C(N1)c1ccccc1C2=O (configuration not stated)	-9%	-35%	16%	12%	35µM*	-10%
CC(=O)N1CCc2c(sc3c2c(=O)n(-c2ccccc2)c(=O)n3CC(=O)Nc2cccc(C)c2)C1	-19%	-1%	.	18%	0%[59 µM]	.
CCOc1ccc(N(CC(=O)Nc2cc(Cl)ccc2C)S(C)(=O)=O)cc1	-7%	-4%	26%	40%	23%	2%
CCCOc1ccc(/C=C2/C(=O)ON=C2C)cc1OCC	-8%	-8%	?	26%	45µM*	.
COc1ccc(S(=O)(=O)N2CCC(C(=O)NCc3ccncc3)CC2)cc1	-8%	-11%	21%	50%	-12%	.
O=C(Nc1cccc2ccccc12)c1ccc([N+](=O)[O-])o1	-27%	-5%	2%	-1%	.	2%
CCSc1nc2ccc(N3C(=O)C4C5C=CC(C5)C4C3=O)cc2s1 (configuration not stated)	-13%[57.1 µM]	3%	4%	-4%	11µM*	1%
COc1cc(C2CC(=O)Oc3cc(C)c(Cl)cc32)cc(OC)c1OC (configuration not stated)	.	.	-12%	.	21%	.
CCCCN(C)CCCNC(=O)CN1N=C(c2ccc(Cl)cc2)CCC1=O	-6%	13%	-4%	20%	38%	.
SMILES	JMJD2A Tudor	BAZ2B inh	Sfp PPTase inh	HP1b chromo inh	G9a inh	L3MBTL1 block
CCN(c1ccccc1)c1cc2ccccc2c(=O)[nH]1	18µM*	-21%	-10%	-7%[57 µM]	?	.
CCC(C)NCCOc1ccc(C)cc1[N+](=O)[O-] (configuration not stated)	0.79µM*	40µM*	-18%	?	11µM*	7%
Cc1ccc(-n2c(CNc3ccc(F)cc3)nnc2SCC(N)=O)cc1	-12%	-6%	2%	20%	7%	1%
Fc1cccc(Nc2nc(N3CCOCC3)nc(N3CCOCC3)n2)c1	-11%	-10%	5%	20%	12%	2%
CC(=O)N=Cc1c(C)c(C#N)c(=O)n(C)c1O	-15%	-31%	?	34%	45µM*	.
CCOC(=O)N1CCN(C(=O)c2cc3cc(Cl)ccc3[nH]2)CC1	6%	-4%	13%	29%	8%	.
CCOC(=O)Cn1nc(-c2ccccc2)c2cnc3ccc(C)cc3c21	-30%	-29%	-4%	32%	56µM*	-9%
CC1CC(C)CN(C(=O)/C=C/c2ccc(S(=O)(=O)N3CCOCC3)cc2)C1 (configuration not stated)	-11%	13%	.	19%	10%[59 µM]	-2%
C#CCOCCOCCOCCNc1nc(N2CCOCC2)nc(N2CCN(C(=O)[C@H](Cc3cc4ccccc4[nH]3)n3cc([C@@H](N)Cc4ccc(O)cc4)nn3)CC2)n1	?	?	16%	-7%	?	-17%
Cc1ccc(-c2nn(-c3ccccc3)cc2C=O)o1	-35%	-12%	40µM*	-7%	40µM*	6%
CCOC(=O)COc1ccc(S(=O)(=O)N2CCN(c3ccc(OC)cc3)CC2)cc1	28µM*	-5%	10%	-16%	4%	-17%
CC(=O)Nc1ccc(NS(=O)(=O)c2ccc3ccccc3c2)cc1	28µM*	-6%	17%	-9%	-3%[12.7 µM]	.
COc1cccc(OCCCN2CCCCC2)c1	-12%	5%	9%	14%	-6%	-6%
CCCCn1c(-c2ccc(F)c(F)c2)nc2cc3[nH]c(=O)c(C(C)C)nc3cc21	?	6%	-11%	33%	-22%	-4%
O=C(CN1CCN(c2ccc(O)cc2)CC1)Nc1cc(S(=O)(=O)N2CCCC2)ccc1Cl	?	?	45µM*	?	8.9µM*	.
CC(OC(=O)c1ccco1)C(=O)NCc1ccc2c(c1)OCO2 (configuration not stated)	-1%	-10%	10%	21%	3%	.
Cc1nc(SCc2nc3c(F)cccc3[nH]2)c2oc3ccccc3c2n1	79µM*	.	.	29%	.	10%
Cc1ccc(CN(Cc2ccco2)C(=O)COc2cccc(C)c2C)o1	?	9%	.	29%	-3%[59 µM]	.
CCOC(=O)c1cnc(-c2ccccc2O)nc1Cl	18µM*	?	-6%	17%	45µM*	.
CC(C)COP(=O)(c1ccc(N(C)C)cc1)C(O)c1ccccc1 (configuration not stated)	-12%	-14%	12%	9%[57 µM]	-2%	.
